{"source": "ChEMBL document CHEMBL3433997", "about": "“St. Jude Leishmania screening dataset” (2016)", "assay_type_in_all_cases": "functional", "key": {"[1]": {"target": "Solute carrier family 2, facilitated glucose transporter member 1 (Homo sapiens) (UniProt P11166)", "sequence (P11166 whole entry)": "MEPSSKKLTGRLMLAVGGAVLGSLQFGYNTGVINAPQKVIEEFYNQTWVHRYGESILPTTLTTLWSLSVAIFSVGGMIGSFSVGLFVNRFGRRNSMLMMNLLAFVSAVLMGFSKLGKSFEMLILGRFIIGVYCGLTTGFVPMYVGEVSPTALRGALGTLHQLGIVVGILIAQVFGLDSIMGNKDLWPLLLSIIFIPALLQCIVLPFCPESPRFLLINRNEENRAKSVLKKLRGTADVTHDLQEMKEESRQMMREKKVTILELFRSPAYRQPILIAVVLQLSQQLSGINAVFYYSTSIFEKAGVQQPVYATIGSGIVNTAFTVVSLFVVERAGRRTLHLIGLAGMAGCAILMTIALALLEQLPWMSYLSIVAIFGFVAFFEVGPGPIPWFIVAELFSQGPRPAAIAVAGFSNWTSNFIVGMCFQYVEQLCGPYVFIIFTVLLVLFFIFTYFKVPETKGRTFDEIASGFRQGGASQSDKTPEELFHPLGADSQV", "test": "ST_JUDE_LEISH: Cytotoxicity at 2uM final concentration against transgenic Leishmania Mexicana promastigotes LmGLUT1 that are glucose transport deficient and complemented with the human glucose transporter GLUT1. Activity is measured by DNA content using SYBR green in vitro"}, "[2]": {"target": "Hexose transporter 1 (Plasmodium falciparum) (UniProt O97467)", "test": "ST_JUDE_LEISH: Cytotoxicity at 2uM final concentration against transgenic Leishmania Mexicana promastigotes LmPfHT that are glucose transport deficient and complemented with the Plasmodium falciparum hexose transporter. Activity is measured by DNA content using SYBR green in vitro"}, "[3]": {"target": "Glucose transporter (Leishmania mexicana) (UniProt O61059)", "test": "ST_JUDE_LEISH: Cytotoxicity at 2uM final concentration against transgenic Leishmania Mexicana promastigotes LmGT2 that are glucose transport deficient and complemented with the L. Mexicana glucose transporter 2. Activity is measured by DNA content using SYBR green in vitro"}}, "data": [{"smiles": "CN1CCC(Oc2cc(NC(=O)Nc3ccc(-c4ccncc4)c(Cl)c3)ccc2Cl)CC1", "values": [{"measurement": "inhibition", "setting": "[1]", "result": 16, "unit": "%"}, {"measurement": "inhibition", "setting": "[2]", "result": 13.7, "unit": "%"}, {"measurement": "inhibition", "setting": "[3]", "result": 9.26, "unit": "%"}]}, {"smiles": "Cc1nc(C)c(-c2ccc(Oc3ccc(Cl)c(Cl)c3)cc2)c(O)c1Br", "values": [{"measurement": "inhibition", "setting": "[1]", "result": 0.19, "unit": "%"}, {"measurement": "inhibition", "setting": "[2]", "result": 0.11, "unit": "%"}, {"measurement": "inhibition", "setting": "[3]", "result": 0.06, "unit": "%"}]}, {"smiles": "CN(CCC(CCN1CCC(c2c[nH]c3ccccc23)CC1)c1ccccc1)C(=O)Nc1ccc(Cl)c(Cl)c1", "note": "(stereo not drawn)", "values": [{"measurement": "inhibition", "setting": "[1]", "result": 2.82, "unit": "%"}, {"measurement": "inhibition", "setting": "[2]", "result": 0.21, "unit": "%"}, {"measurement": "inhibition", "setting": "[3]", "result": 0.72, "unit": "%"}]}, {"smiles": "COc1ccc(NC(=O)[C@H](Cc2ccccc2)Nc2cc(C)nc(NCCN3CCCC3)n2)cc1", "values": [{"measurement": "inhibition", "setting": "[1]", "result": 11.2, "unit": "%"}, {"measurement": "inhibition", "setting": "[2]", "result": 9.21, "unit": "%"}, {"measurement": "inhibition", "setting": "[3]", "result": 7.49, "unit": "%"}]}, {"smiles": "Cc1cccc(C(=O)Nc2ccnc(N3CCC(N(C)Cc4ccc(C#N)cc4)CC3)c2)c1", "values": [{"measurement": "inhibition", "setting": "[1]", "result": 3.54, "unit": "%"}, {"measurement": "inhibition", "setting": "[2]", "result": 2.52, "unit": "%"}, {"measurement": "inhibition", "setting": "[3]", "result": 3.1, "unit": "%"}]}, {"smiles": "O=C(CC1SC(N2N=C(c3cccs3)CC2c2ccccc2)=NC1=O)Nc1ccc(Cl)cc1", "note": "(stereo not drawn)", "values": [{"measurement": "inhibition", "setting": "[1]", "result": 1.98, "unit": "%"}, {"measurement": "inhibition", "setting": "[2]", "result": 2.91, "unit": "%"}, {"measurement": "inhibition", "setting": "[3]", "result": -0.33, "unit": "%"}]}, {"smiles": "Cc1cccc2nc(-c3ccc(-c4cccc(CNCC5CCCO5)c4)s3)[nH]c12", "note": "(stereo not drawn)", "values": [{"measurement": "inhibition", "setting": "[1]", "result": 13, "unit": "%"}, {"measurement": "inhibition", "setting": "[2]", "result": 11.4, "unit": "%"}, {"measurement": "inhibition", "setting": "[3]", "result": 11.3, "unit": "%"}]}, {"smiles": "CC(C)c1ncc(-c2ccncc2)c(C2CCC(CNC(=O)c3ccncc3)CC2)n1", "note": "(stereo not drawn)", "values": [{"measurement": "inhibition", "setting": "[1]", "result": 3.67, "unit": "%"}, {"measurement": "inhibition", "setting": "[2]", "result": -0.19, "unit": "%"}, {"measurement": "inhibition", "setting": "[3]", "result": 1.87, "unit": "%"}]}, {"smiles": "CCCc1cc(Cc2cnc(N)nc2N)cc2c1OC(C)(C)C2", "values": [{"measurement": "inhibition", "setting": "[1]", "result": 5.74, "unit": "%"}, {"measurement": "inhibition", "setting": "[2]", "result": 3.03, "unit": "%"}, {"measurement": "inhibition", "setting": "[3]", "result": 2.58, "unit": "%"}]}, {"smiles": "COc1ccc2nccc([C@@H](O)CN3CCC(NCc4cc5c(F)ccc(F)c5[nH]4)CC3)c2c1", "values": [{"measurement": "inhibition", "setting": "[1]", "result": 21.9, "unit": "%"}, {"measurement": "inhibition", "setting": "[2]", "result": 29.8, "unit": "%"}, {"measurement": "inhibition", "setting": "[3]", "result": 2.77, "unit": "%"}]}, {"smiles": "CC(=O)N[C@@H]1c2cc(C(C)=O)ccc2OC(C)(C)[C@@H]1O", "values": [{"measurement": "inhibition", "setting": "[1]", "result": -0.93, "unit": "%"}, {"measurement": "inhibition", "setting": "[2]", "result": -0.7, "unit": "%"}, {"measurement": "inhibition", "setting": "[3]", "result": -0.73, "unit": "%"}]}, {"smiles": "COc1cc(C(F)(F)F)c2cc(CNCCCNc3nc4ccccc4[nH]3)[nH]c2c1", "values": [{"measurement": "inhibition", "setting": "[1]", "result": 1.29, "unit": "%"}, {"measurement": "inhibition", "setting": "[2]", "result": 2.11, "unit": "%"}, {"measurement": "inhibition", "setting": "[3]", "result": 2.95, "unit": "%"}]}, {"smiles": "Cc1nc(O)c2c(ccc3ccc(CN(C)c4ccc(C(=O)N[C@@H](CCC(=O)O)C(=O)O)cc4)cc32)n1", "values": [{"measurement": "inhibition", "setting": "[1]", "result": -1.5, "unit": "%"}, {"measurement": "inhibition", "setting": "[2]", "result": -0.69, "unit": "%"}, {"measurement": "inhibition", "setting": "[3]", "result": -1.57, "unit": "%"}]}, {"smiles": "COCCN1CCC(N(Cc2ccc(-c3ccc(OC(F)(F)F)cc3)cc2)C(=O)Cn2c(CCc3cccc(F)c3F)cc(=O)c3ccccc32)CC1", "values": [{"measurement": "inhibition", "setting": "[1]", "result": 4.31, "unit": "%"}, {"measurement": "inhibition", "setting": "[2]", "result": 4.88, "unit": "%"}, {"measurement": "inhibition", "setting": "[3]", "result": 4.4, "unit": "%"}]}, {"smiles": "Cc1[nH]c(C)c([N+](=O)[O-])c(=O)c1-c1ccc(Oc2ccccc2)cc1", "values": [{"measurement": "inhibition", "setting": "[1]", "result": -1.81, "unit": "%"}, {"measurement": "inhibition", "setting": "[2]", "result": 0.5, "unit": "%"}, {"measurement": "inhibition", "setting": "[3]", "result": -1.98, "unit": "%"}]}, {"smiles": "CC1CNC(c2ccc(NC(=O)c3ccc(C(=O)Nc4ccc(C5=NC(C)CN5)cc4)cc3)cc2)=N1", "note": "(stereo not drawn)", "values": [{"measurement": "inhibition", "setting": "[1]", "result": 8.16, "unit": "%"}, {"measurement": "inhibition", "setting": "[2]", "result": 7.31, "unit": "%"}, {"measurement": "inhibition", "setting": "[3]", "result": 0.91, "unit": "%"}]}]}
